# Data published in PubChem BioAssay AID686976 (The Scripps Research Institute Molecular Screening Center, 2013).
# Out of some 1,900 compounds screened, about 320 (17%) were called active. A selection follows. A number with no mark means an inactive call. No stated cut-off is given here; in the data, active means inhibition above about 30%; inactive means the rest.
# System: CCHF virus ovarian tumor domain protease (vOTU, L protein)
# Experiment: CCHFV vOTU protease inhibitors, confirmation, biochemical, Pep-AMC substrate, fluorescence (AID 686976)
# Conditions: Recombinant CCHFV vOTU, at 11.5 µM, active compounds read high
row,SMILES,inhibition
1,CCN(C[C@H]1N[C@@](CC)(C(=O)OC)[C@H]2C(=O)N(Cc3ccccc3)C(=O)[C@@H]12)S(=O)(=O)c1ccc(C(F)(F)F)cc1,7.2%
2,CCN(CC)P(=O)(Oc1cccc(C)c1)N(CC)CC,-12.8%
3,CCc1ccc(OCC(=O)NCC(c2ccc(Cl)cc2)N2CCCCC2)cc1 (centres undefined),14.2%
4,O=C1Nc2ccccc2-n2nnnc2C1N1CCN(c2cccc(C(F)(F)F)n2)CC1 (centres undefined),-5.01%
5,COc1ccc(C(=O)/C=C/c2ccc(-c3ccccc3)cc2)cc1CSCC(=O)O,0.4%
6,CCCSc1nc(NCc2ccco2)c2c3c(sc2n1)COC(C)(CC)C3 (centres undefined),-14.8%
7,Cc1coc2c(O)cc3c(c12)OC1(N2CCCCC2)C(=O)NCCCC31 (centres undefined),47.2% (active)
8,O=C1C=C(NS(=O)(=O)c2ccccc2)C(=O)c2ccccc21,15.4%
9,CC1CCCCC12NC(=O)N(CC(=O)OCC(=O)NCc1ccc(F)cc1)C2=O (centres undefined),-0.61%
10,CCN(CC)C(=O)C1=C(C)N(Cc2ccc(C(C)(C)C)cc2)C(=O)C(CC(=O)NCc2cccc3ccccc23)C1 (centres undefined),3.3%
11,Cc1ccc(S(=O)(=O)N2[C@@H](c3ccc(Br)cc3)C(C(=O)O)=C[C@H]2CC2CCCC2)cc1,24.4%
12,CCc1ccc2c(c1)NC(=O)C2(C)Cc1ccc(OC(F)(F)F)cc1 (centres undefined),3.85%
13,COc1ccc(NC(=O)C[C@H]2C(=O)N(CCc3ccccc3)C[C@@H]2C)cc1,-25.5%
14,Cc1cc(C)c2c(=O)[nH]c(SCC(=O)Nc3ccc(Br)cc3)nc2n1,-13.3%
15,CCOC(=O)N1CCC(c2cc(=O)n(-c3ccccc3)[nH]2)CC1,-6.72%
16,CCN(CC)C(=O)[C@@H]1C=C2c3cccc4[nH]c(Br)c(c34)C[C@H]2N(C)C1,-5.37%
17,CCN(CC)CCCC(C)n1c2nc(=O)[nH]c(=O)c-2nc2cc(Cl)ccc21 (centres undefined),98.9% (active)

row,SMILES,inhibition
1,CCOC(=O)c1ccc(Nc2cc3ccccc3c(=O)[nH]2)cc1,24.6%
2,COc1ccccc1CNS(=O)(=O)c1cc2c3c(c1)CCC(=O)N3CCC2,-12.5%
3,CC(=O)N1CCN(c2ccc(NCc3ccc(C(C)C)cc3)cc2)CC1,-11.5%
4,COc1ccccc1C1C(C#N)=C(N)Oc2c1c(-c1ccccc1)nn2-c1ccccc1 (centres undefined),1.06%
5,O=C(NC1CCCCC1)N1CCc2[nH]c3ccccc3c2C1,-22.6%
6,O=C(O)c1cc(S(=O)(=O)Nc2ccc3cn[nH]c3c2)ccc1Br,-10.8%
7,Cc1cc(C(=O)N/N=C/c2ccc(O)c([N+](=O)[O-])c2)c(C)n1-c1ccc(F)cc1,8.57%
8,CC1=NN(c2ccc(Cl)c(C(=O)O)c2)C(=O)/C1=C/c1ccc(-c2ccccc2[N+](=O)[O-])o1,5.11%
9,COCCNC(=O)Nc1ccc2nc(-c3ccco3)c(-c3ccco3)nc2c1,1.78%
10,COCCn1nnnc1C(c1cc2ccc(OC)cc2[nH]c1=O)N1CCc2ccccc2C1 (centres undefined),20.7%
11,Cc1ccc(OCc2nnc(SC/C=C/c3ccccc3)n2Cc2ccco2)cc1,15.3%
12,Clc1ccc(C2=CSC3=Nc4cccc5cccc(c45)N23)cc1,94.7% (active)
13,Cc1ccc(CSc2nc(-c3ccccc3)c(C#N)c(=O)[nH]2)cc1,13.2%
14,CC(C)(C)c1ccc(S(=O)(=O)NCC2CCN(C(=O)C(=O)c3cc4ccccc4o3)CC2)cc1,-5.86%
15,Cc1cc(OC(C)C(=O)Nc2ccc(S(=O)(=O)Nc3onc(C)c3C)cc2)cc(C)c1Cl (centres undefined),12.3%
16,O=C(NCCc1ccc(Cl)cc1Cl)c1cc([N+](=O)[O-])c[nH]c1=O,-6.11%
17,Oc1ccc(N=Cc2sc3ccccc3c2Cl)cc1,-0.82%
